Screens: PubChem, several laboratories
Only some compounds are listed: those with a hit (about 1.8% of all), similar ones and a draw of the others.
GALR2 agonist: agonists of human galanin receptor 2 (GALR2). O43603. GALR2-expressing cells, agonist activation read-out. activation, % (concentration not given with the values). actives 0.48% (n = 140,000); in the data active means activation above about 5%, passing the limit was not always enough;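 further: 0% = vehicle buffer wells and 100% = reference agonist at full effect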
GALR2 antag: antagonists of human galanin receptor 2 (GALR2); GALR2-expressing cells, antagonist mode; inhibition, % at 4 µM; actives 0.39% (n = 140,000); AID 828; in the data active means inhibition above about 27%;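 further: cells stimulated with galanin 1-16 at roughly its EC80; 0% = agonist challenge control and 100% = basal control without agonist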
S1P2 antag: antagonists of human S1P2 receptor. cell-based S1P2 antagonist assay, inhibition at 5 uM. O95136. actives 0.21% (n = 97,000). AID 736. inhibition, % at 5 µM; in the data active means inhibition above about 45%;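 further: CRE beta-lactamase reporter cells expressing human S1P2 stimulated with S1P; 0% = agonist at EC80 alone and 100% = agonist plus reference antagonist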
Target sequence (O95136 whole entry, looked up): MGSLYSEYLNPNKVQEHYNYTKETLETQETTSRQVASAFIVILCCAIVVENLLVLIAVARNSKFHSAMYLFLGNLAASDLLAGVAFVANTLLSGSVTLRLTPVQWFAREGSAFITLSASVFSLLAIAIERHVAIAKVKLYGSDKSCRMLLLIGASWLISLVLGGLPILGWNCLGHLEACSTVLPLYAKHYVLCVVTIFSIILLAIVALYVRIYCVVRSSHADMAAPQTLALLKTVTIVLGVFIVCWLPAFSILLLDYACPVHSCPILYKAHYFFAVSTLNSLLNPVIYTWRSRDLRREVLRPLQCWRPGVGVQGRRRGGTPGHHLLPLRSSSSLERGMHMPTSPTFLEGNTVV
MRP reversal: MRP-mediated drug resistance reversal | H69AR cells + 2 uM doxorubicin, CellTiter-Glo, 72 h | differential viability (reversal), % at 10 µM | actives 0.04% (n = 85,000) | AID 602;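 active means viability drop by adding the cancer drug above about 55%, with treated viability meeting a 40% cutoff, limit read from the data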;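 further: viability without doxorubicin minus viability with 2 µM doxorubicin for each compound; larger differential means the compound sensitizes cells more to doxorubicin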
S1P2 agonist: S1P2 (human) receptor agonism; O95136; S1P2-expressing cell line, agonist reporter read-out; activation, % at 4.5 µM; actives 0.46% (n = 97,000); AID 729; in the data active means activation above about 16%;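 further: 0% = vehicle low control and 100% = maximal reference agonist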
MRP1 act: MRP-1 activation; viability increase, % at 10 µM; H69AR cells + doxorubicin, viability rescue, CellTiter-Glo; actives 0.61% (n = 140,000); AID 799;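 active means viability gain under doxorubicin at or above a set limit, the compound median plus 3 SD, cut at about 4.7% in these data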;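 further: MRP-1 overexpressing cells given doxorubicin 25 µM after compound pretreatment; 18-22 h compound pretreatment then 72 h with doxorubicin before readout; 0% = doxorubicin-only wells and 100% = vehicle-treated cells without doxorubicin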
Numbers without * were called inactive; . = not tested or not shown.

SMILES | GALR2 agonist | GALR2 antag | S1P2 antag | MRP reversal | S1P2 agonist | MRP1 act
CC(C)c1ccc(-c2nc(N3CCCC3)nc3n[nH]c(N)c23)cc1 | 6.2* | 3 | . | -16 | . | -1
Cc1ccc(S(=O)(=O)Nc2ccc(=O)n(Cc3ccc(Cl)c(Cl)c3)c2)cc1 | 3 | -13 | -15 | . | -4 | -3
CC(=O)N1CCN=C1SCc1ccc(Cl)cc1 | -1 | 15 | . | 6 | . | 6.4*
O=C(NCc1ccccn1)c1cc(-c2ccc(-c3ccccc3)cc2)nc2ccccc12 | -1 | 6 | . | . | . | 5.5*
CC1CCCCC1NS(=O)(=O)c1ccc(S(=O)(=O)NCc2ccncc2)cc1 (stereo not given) | 0 | 23 | 55* | -3 | -3 | -2
CC(C)(C)CNc1cc(N2CCCC2)ccc1[N+](=O)[O-] | -2 | -3 | -7 | . | -2 | 4.8*
COc1ccc(-n2c(=O)c3c4c(sc3n3c(=S)[nH]nc23)CCCC4)cc1 | 0 | -11 | . | . | . | -3
Cc1ccccc1Cn1nc(C)c(NC(=O)c2cc3nc(-c4ccco4)cc(C(F)(F)F)n3n2)c1C | 0 | -4 | -11 | -8 | -3 | -1
O=[N+]([O-])c1ccc(N/N=C/c2ccccc2)c(F)c1 | 1 | 6 | . | . | . | 5.2*
CCc1nnc(NC(=O)C(C)N2C(=O)C3C4C=CC(C4)C3C2=O)s1 (stereo not given) | 0 | 10 | 4 | 15 | -6 | 8.2*
COc1ccc(OC)c(-c2cc(C(=O)Nc3c(C)nn(Cc4ccccc4C)c3C)no2)c1 | 2 | -11 | -4 | 2 | 3 | 9.3*
Cc1sc(NC(=O)C2C3C=CC(C3)C2C(=O)O)c(C(N)=O)c1-c1ccc(C(C)C)cc1 (stereo not given) | -1 | 1 | . | . | . | -2
O=C(NN1C(=O)/C(=C/c2cccnc2)SC1=S)C(c1ccccc1)c1ccccc1 | -2 | -4 | 0 | . | -13 | 3
CCCCCC(=O)Nc1nc(C)c(-c2csc(Nc3cc(Cl)ccc3OC)n2)s1 | 1 | -19 | -19 | . | 17* | 0
O=C(O)C1CC=CCC1C(=O)N1CCN(c2nc(-c3ccccc3)c3ccccc3n2)CC1 (stereo not given) | 9 | 23 | -16 | 8 | 21* | -6
O=C(CCCOc1ccccc1)N1CCN(c2ccccc2)CC1 | 0 | -24 | -26 | 22 | 1 | 0
COc1ccc(CNc2nc(NCc3ccc(OC)cc3)n(S(C)(=O)=O)n2)cc1 | -2 | 7 | 0 | 11 | -8 | 5.1*
COC(=O)C1=CN(C(C)C)C=C(C(=O)OC)C1c1cc(Br)c(OC)c(OC)c1 | 22* | 3 | -24 | 43 | 18* | -1
Cc1cc(OCC(=O)O/N=C(\N)c2ccccc2)ccc1Br | 0 | -7 | . | . | . | 0
O=S(=O)(C/C(=C/CO)S(=O)(=O)c1ccccc1)c1ccccc1 | 0 | 82* | 80* | . | -8 | -1
O=C(O)CCN1C(=O)CC(N2C(=O)/C(=C/c3ccc(Cl)cc3)SC2=S)C1=O (stereo not given) | -2 | 5 | . | . | . | 8.0*
CC1(C)O[C@@H]2C[C@H]3[C@@H]4C[C@H](F)C5=CC(=O)C=C[C@]5(C)[C@@]4(F)[C@@H](O)C[C@]3(C)[C@]2(C(=O)CO)O1 | 1 | 4 | . | 4 | . | 4
O=C(CCN1C(=O)/C(=C/c2cccc(Br)c2)SC1=S)NNC(=O)c1cccnc1 | -2 | -4 | 6 | . | -2 | 2
CC(=O)N1CCN=C1SCc1ccc(C)cc1 | -2 | 8 | . | 9 | . | 5.6*
CN(C)c1nc(N)nc(CSc2n[nH]c(-c3ccccc3)n2)n1 | -2 | -1 | -30 | 2 | 31* | 0
SMILES | GALR2 agonist | GALR2 antag | S1P2 antag | MRP reversal | S1P2 agonist | MRP1 act
Cc1nnc(N2CCN(c3ccccc3)CC2)c2nn(-c3ccccc3F)c(C)c12 | 0 | 2 | -6 | -26 | -2 | .
CCc1c(C)nc2ncnn2c1NCCc1ccc(OC)c(OC)c1 | -2 | 5 | 7 | -3 | -16 | -4
CC(C)(C)c1ccc(C(=O)NNC(=O)c2cccc(Br)c2)cc1 | 1 | -9 | 21 | . | 23* | -2
Cc1ccc(N/N=C(\C#N)C(=N)N2CCOCC2)cc1 | 0 | 4 | . | . | . | 6.5*
N#C/C(=N\Nc1ccc(Cl)cc1)C(=N)N1CCCCC1 | -2 | 26 | 22 | 3 | -1 | 0
CC12CCC(C(=O)N(CC(O)CN3CCCCCC3)C1=O)C2(C)C (stereo not given) | 1 | 1 | . | . | . | 0
CCC(=O)c1ccc(N2CCOCC2)c(F)c1 | -3 | 20 | -28 | -5 | -5 | 7.7*
